Experimental findings from ChEMBL document CHEMBL1961873, “Compounds: GSK PKIS; Assays: Nanosyn kinase panel” (2012) are described below.

Molecules are shown by their SMILES.

Chain of Dual specificity protein kinase CLK2 (Homo sapiens) (P49760 whole entry, looked up): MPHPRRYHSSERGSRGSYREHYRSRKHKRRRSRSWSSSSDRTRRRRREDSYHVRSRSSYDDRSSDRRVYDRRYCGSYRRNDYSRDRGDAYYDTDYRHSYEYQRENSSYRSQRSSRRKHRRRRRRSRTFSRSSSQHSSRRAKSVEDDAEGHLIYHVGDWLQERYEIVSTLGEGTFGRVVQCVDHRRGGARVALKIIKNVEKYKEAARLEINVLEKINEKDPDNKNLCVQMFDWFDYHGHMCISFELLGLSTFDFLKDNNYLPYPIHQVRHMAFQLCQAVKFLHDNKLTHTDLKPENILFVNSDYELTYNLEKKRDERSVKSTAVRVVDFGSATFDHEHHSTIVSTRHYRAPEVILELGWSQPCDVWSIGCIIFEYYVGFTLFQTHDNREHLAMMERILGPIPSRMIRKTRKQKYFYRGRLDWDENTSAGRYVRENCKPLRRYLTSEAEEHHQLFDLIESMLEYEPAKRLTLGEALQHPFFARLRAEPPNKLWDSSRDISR

One experiment concerns the target Dual specificity protein kinase CLK2 (Homo sapiens) (UniProt P49760). The settings on record: at 1 µM.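 Note: reported values are mean percent inhibition of CLK2.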
For `Nc1nccc(C#Cc2cncnc2Nc2ccc(OCc3cccc(F)c3)c(Cl)c2)n1`, the inhibition (commonly the drop in the measured response relative to a control, in per cent) amounted to 14.2%.

Turning to `CCn1c(-c2nonc2N)nc2ccc(F)cc21`, the inhibition stood at 0.59%.

Turning to `NS(=O)(=O)c1ccc(NC=C2C(=O)Nc3ccc4ncsc4c32)cc1`, the inhibition amounted to 80%.

On to `COC(=O)c1ccc2c(c1)C(=Cc1cc(Br)c(O)c(Br)c1)C(=O)N2`, for which the inhibition came to 50.1%.

As for `Cc1cc(-c2ccccn2)cc(C)c1/C=C/c1cncc(-c2nn[nH]n2)c1`, the inhibition amounted to 1.77%.

The target of the next experiment is Dual specificity protein kinase CLK3 (Homo sapiens) (UniProt P49761). The settings on record: at 0.1 µM.
Chain of Dual specificity protein kinase CLK3 (Homo sapiens) (P49761 whole entry, looked up): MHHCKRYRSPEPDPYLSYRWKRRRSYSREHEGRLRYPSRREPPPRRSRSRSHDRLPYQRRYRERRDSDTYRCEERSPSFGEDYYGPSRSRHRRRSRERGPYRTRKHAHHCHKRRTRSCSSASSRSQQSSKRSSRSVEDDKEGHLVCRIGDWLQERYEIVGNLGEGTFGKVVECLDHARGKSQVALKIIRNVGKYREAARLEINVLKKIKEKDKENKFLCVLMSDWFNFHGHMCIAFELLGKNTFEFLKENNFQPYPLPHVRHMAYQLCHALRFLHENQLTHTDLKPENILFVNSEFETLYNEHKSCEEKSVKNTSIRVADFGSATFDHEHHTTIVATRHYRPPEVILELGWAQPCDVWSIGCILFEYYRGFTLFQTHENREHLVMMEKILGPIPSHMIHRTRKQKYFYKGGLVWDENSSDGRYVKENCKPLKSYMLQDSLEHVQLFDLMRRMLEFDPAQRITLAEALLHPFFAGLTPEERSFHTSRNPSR
As for `Nc1ccc(C#Cc2cncnc2Nc2ccc(OCc3cccc(F)c3)c(Cl)c2)cc1`, the inhibition was found to be 0.75%.

Turning to `ON=C1CCc2cc(-c3nc(C4CCNCC4)[nH]c3-c3ccncc3)ccc21`, the inhibition was -0.6%.

For `CS(=O)(=O)CCNCc1nc(-c2ccc3ncnc(Nc4ccc(OCc5cccc(C(F)(F)F)c5)cc4)c3c2)cs1`, the inhibition is 0.04%.

As to `Cc1ccc2c(-c3ccnc(Nc4ccc5c(c4)OCCO5)n3)c(-c3ccc(C(F)(F)F)cc3)nn2n1`, the inhibition is 1.41%.

Take `CN(C)C(=O)O[C@H]1CN[C@H](C#Cc2cc3ncnc(Nc4ccc(OCc5cccc(F)c5)c(Cl)c4)c3s2)C1`: the inhibition was determined as 1.51%.

With `COc1cc(/C=N/Nc2ncnc3c2cnn3C(C)C)ccc1O`, the inhibition stood at 5.21%.

With `Cc1cc(Cl)cc2c1NC(=O)C2=NNc1ccc(S(N)(=O)=O)cc1`, the inhibition is 0.9%.

Consider `Nc1nccc(-c2c(-c3ccc(F)cc3)nn3cc(C(F)(F)F)ccc23)n1`, for which the inhibition is -0.16%.

Turning to `COC(=O)c1cncc(/C=C/c2c(C)cc(O)cc2C)c1`, the inhibition came out at 2.11%.

As for `Cc1nc(-c2ccccc2)n2nc(NCCCN3CCOCC3)ncc12`, the inhibition was found to be 0.04%.

With `Cc1ccc2c(c1)/C(=N/Nc1ccc(S(N)(=O)=O)cc1)C(=O)N2`, the inhibition is -1.33%.

As to `CCCN1CCCC(c2ccc(Nc3nc(Nc4cc(F)ccc4C(N)=O)c4cc[nH]c4n3)c(OC)c2)C1` (stereo not drawn), the inhibition was determined as 4.01%.

As to `CN(c1ccc(NC(=O)Nc2ccc(OC(F)(F)F)cc2)cc1)c1ccnc(Nc2cccc(S(N)(=O)=O)c2)n1`, the inhibition worked out at 0.59%.

Turning to `O=C1Nc2ccccc2/C1=C/Nc1ccc2[nH]c(=O)[nH]c2c1`, the inhibition amounted to 1.23%.

In the case of `FC(F)(F)c1ccc(-c2nn3ncccc3c2-c2ccnc(Nc3ccc4c(c3)OCCO4)n2)cc1`, the inhibition is 5.98%.

`N#Cc1c(NC(=O)c2ccccc2F)sc2c1CCCC2`: the inhibition was -0.38%.

Regarding `Cc1ccc(Nc2ccnc(Nc3cccc(C(N)=O)c3)n2)cc1O`, the inhibition was -0.76%.

In the case of `Cc1ccc(C(=O)NC2CC2)cc1-c1ccc2[nH]ncc2c1`, the inhibition is -0.51%.

With `COc1cc(Nc2nccc(-c3cnn4ncccc34)n2)cc(OC)c1`, the inhibition is 36.5%.

Regarding `NS(=O)(=O)c1cccc(-c2cc3ccncc3cc2OCc2ccccc2)c1`, the inhibition was 1.46%.

In the case of `CC(C)c1ccc(Nc2nccc(-c3cnn4ncccc34)n2)cc1`, the inhibition was 3.13%.

`CCOc1nccc2c1nc(-c1nonc1N)n2CC`: the inhibition is 1.37%.

For `c1ccc(Cc2nc3ccc(Nc4ncnc5ccccc45)cc3[nH]2)cc1`, the inhibition turned out to be 2.76%.

`Cc1ccc(O)cc1Nc1ccnc2ccc(S(C)(=O)=O)cc12`: the inhibition was determined as 1.75%.

As for `Cc1ccc(NC(=O)CC2CC2)cc1-c1ccc(C(=O)NCC2CC2)cc1`, the inhibition came out at 1.44%.

Take `O=S(=O)(CCOCc1ccc(-c2ccc3ncnc(Nc4ccc(OCc5cccc(F)c5)c(Cl)c4)c3c2)o1)c1ccccc1`: the inhibition turned out to be 0.11%.

Turning to `CCn1c(-c2nonc2N)nc2c(C#CC(C)(C)O)nc(OCCNC)cc21`, the inhibition is -0.84%.

In the case of `COc1cc2ncn(-c3cc(OCc4ccccc4S(C)(=O)=O)c(C#N)s3)c2cc1OC`, the inhibition amounted to 2.39%.

Consider `Nc1nccc(C#Cc2cncnc2Nc2ccc(OCc3cccc(F)c3)c(Cl)c2)n1`, for which the inhibition was 1.85%.

Consider `CCn1c(-c2nonc2N)nc2ccc(F)cc21`, for which the inhibition was 2.12%.

For the compound `NS(=O)(=O)c1ccc(NC=C2C(=O)Nc3ccc4ncsc4c32)cc1`, the inhibition was 3.57%.

Consider `COC(=O)c1ccc2c(c1)C(=Cc1cc(Br)c(O)c(Br)c1)C(=O)N2`, for which the inhibition is 0.44%.

Turning to `Cc1cc(-c2ccccn2)cc(C)c1/C=C/c1cncc(-c2nn[nH]n2)c1`, the inhibition was found to be 0.5%.
